Only some compounds are listed: those with a hit (about 8% of all), similar ones and a draw of the others.
SW480 rerep: A quantitative high throughput screen for small molecules that induce DNA re-replication in SW480 colon adenocarcinoma cells. SW480 DNA re-replication, Hoechst DNA content imaging, 48 h. AID 624297, 2012. Potency, µM (top dose mostly 46.1 µM), actives largely listed as activators. 1.8% of 340,000 active; note: nearly all actives have a fitted effect of over 55% in size
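Hoechst fluorescence of nuclei (405 nm excitation, 500-530 nm emission) measured by plate-scanning imager after 48 hr compound exposure at 37 C; re-replication scored as increased number of nuclei with elevated intensity.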
HT1080NT lethal: qHTS for induction of synthetic lethality in tumor cells producing 2HG: qHTS for the HT-1080-NT fibrosarcoma cell line; HT-1080-NT fibrosarcoma viability, CellTiter-Glo ATP luminescence, 48 h; Potency, µM (top dose mostly 46.1 µM), actives largely listed as cytotoxic; 1.6% of 360,000 active;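 note: NT is the 2HG producing partner of a matched IDH1 knockdown line; nearly all actives have a fitted effect of over 55% in size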
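Luminescent CellTiter-Glo readout after 48 hours of compound exposure at 37 degrees C defined viability of HT-1080-NT cells. Activity was normalized to DMSO wells and cell-free media wells; concentration-response curves were fitted and assigned curve classes.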
KB-V1 cytotox: qHTS assay for MDR1-selective chemotherapeutics: Primary screen using the drug-selected MDR subline cells KB-V1; KB-V1 MDR cells viability, CellTiter-Glo, 72 h; Potency, µM (highest dose often 46.1 µM), hits mostly cytotoxic; 3.4% of 400,000 active; note: nearly all actives have a fitted effect of over 60% in size
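KB-V1 MDR subline cells in DMEM (phenol-red free, 10% FBS) exposed to compounds in qHTS concentration series for 72 h at 37 degrees C. Viability read by CellTiter-Glo luminescence; concentration-effect curves fitted after normalization and correction.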
MCF10A rerep: A quantitative high throughput screen for small molecules that induce DNA re-replication in MCF 10a normal breast cells. MCF 10A DNA re-replication, Hoechst nuclear intensity, 48 h. Potency, µM (highest dose often 46.1 µM), hits mostly activators. 2.9% of 350,000 active. AID 624296, 2012; note: nearly all actives have a fitted effect of over 50% in size
HT1080 IDH1KD tx: qHTS for induction of synthetic lethality in tumor cells producing 2HG: qHTS for the HT-1080-IDH1KD cell line. 2% of 360,000 active. HT-1080 IDH1 knockdown viability, ATP luminescence, 48 h. Potency, µM (titrated, usually from 46.1 µM), hits mostly cytotoxic. AID 686971, 2013
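Using the IDH1-knockdown HT-1080 line run in the same batch and compound series as the NT line, viability after 48 h at 37 °C was determined by CellTiter-Glo luminescence and expressed as % activity.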
KB-3-1 cytotox: qHTS assay for MDR1-selective chemotherapeutics: Primary screen using the parental adenocarcinoma cell KB-3-1; Potency, µM (titrated, usually from 46.1 µM), actives largely listed as cytotoxic; KB-3-1 viability, CellTiter-Glo ATP luminescence, 72 h; 1.4% of 400,000 active; note: nearly all actives have a fitted effect of over 60% in size
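Parental KB-3-1 adenocarcinoma cells in phenol-red-free DMEM with 10% FBS were pin-treated with compounds at several concentrations, incubated 72 h at 37 °C, and viability read by CellTiter-Glo luminescence; concentration-effect curves were fitted after normalization.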
Numbers stand for hits; 0 = inactive; ? = inconclusive; - = no result given; [ ] = dose if it differs, or a comment. Calls come from the whole dose curve; as a rule, active = well fitted curve in the direction sought with a large enough effect; inconclusive = small, poorly fitted or top-dose-only effect, or another doubt; inactive = no such curve, though single readings can be large; an effect the other way counts as inactive or inconclusive.

SMILES	SW480 rerep	HT1080NT lethal	KB-V1 cytotox	MCF10A rerep	HT1080 IDH1KD tx	KB-3-1 cytotox
O=C1C=CC(=O)N1CCCCCCCCCCN1C(=O)C=CC1=O	6.5µM	?	0	?	?	?
NC(=O)c1c(NC(=O)c2ccncn2)sc2c1CCCC2	-	-	0	-	-	?
COc1ccccc1-c1cc(C(=O)NC(C)C)no1	0	0	0	0	0	0
CCC(C)(C)c1nnc(NC(=O)c2cccc([N+](=O)[O-])c2)s1	0	0	21µM	0	0	0
CC1c2cc3c(cc2CCN1C(=O)c1cccc(Cl)c1)OCCCO3 (centres undefined)	0	21µM	5.8µM	?	?	?
CCCn1c(N)c(Sc2ccc([N+](=O)[O-])cc2)c(=O)n(CCC)c1=O	0	0	0	0	0	0
Cc1cc(=O)c2ccccc2n1CC(=O)NCc1ccccc1	0	0	4.6µM	?	0	0
CN(C)/C=C/C(=O)c1ccccc1	0	0	0	0	0	0
CC(=O)N(CCC(Cc1ccccc1)c1ccc2c(c1)OCO2)Cc1ccc(Cl)cc1 (centres undefined)	?	?	?	16µM	?	?
Cc1cccc(NS(=O)(=O)c2ccc3c(c2)OCC(C(=O)N2CCCC2)O3)c1C (centres undefined)	-	-	0	-	-	0
CCOC(=O)c1ccc(N2C(=O)c3n[nH]c(C)c3C2c2ccccc2)cc1 (centres undefined)	0	0	13µM	0	0	0
CCOc1ccc(-n2nc3c(=O)n(CCN4CCCCC4)nc(C)c3c2C)cc1	23µM	0	0	0	0	0
COc1ccc(O)c(/C=c2/sc3nc4cc(C)c(C)cc4n3c2=O)c1	0	?	18µM	0	?	?
Cc1ccccc1-c1noc(CSc2nc(-c3ccc(F)cc3)cc(=O)[nH]2)n1	-	-	0	-	-	0
COc1cccc(-n2nnc3c(=O)n(CC(=O)N4CCC(Cc5ccccc5)CC4)cnc32)c1	0	0	5.2µM	0	0	?
N=c1n(CCN2CCOCC2)c2ccccc2n1CC(O)COc1ccccc1 (centres undefined)	0	0	0	0	0	0
COC(=O)c1ccccc1S(=O)(=O)N(Cc1cc2ccc(OC)cc2[nH]c1=O)CC1CCCO1 (centres undefined)	0	0	15µM	0	0	0
CC(Sc1cn(CCNC(=O)c2ccccc2F)c2ccccc12)c1ccccc1 (centres undefined)	-	-	0	-	-	0
CCc1ccccc1NC(=O)C1CCCN(c2ncnc3onc(C)c23)C1 (centres undefined)	-	-	0	-	-	0
Cc1ccc(C(CC(=O)Nc2ccc(C)cc2C)N2Cc3ccccc3C2=O)cc1 (centres undefined)	-	-	0	-	-	?
CCN(CC(=O)Nc1ccccc1OC)CC(=O)Nc1ccccc1C(F)(F)F	?	0	?	?	0	0
COc1cccc(OCCNc2cc(N3CCOCC3)ccc2[N+](=O)[O-])c1	0	0	9.2µM	?	0	0
O=C(Nc1cnc2ccccc2c1)c1cccnc1	0	0	0	0	?	?
CCCN(CCC)C(=O)Cn1c(=O)n(-c2ccc(C)cc2)c(=O)c2ccc(C(=O)NCc3ccccc3Cl)cc21	-	-	0	-	-	0
COc1ccc(Cn2c(-c3ccc(C)cc3)c[n+]3ccccc23)cc1	0	4.1µM	0	?	1.2µM	3.3µM
SMILES	SW480 rerep	HT1080NT lethal	KB-V1 cytotox	MCF10A rerep	HT1080 IDH1KD tx	KB-3-1 cytotox
CCc1nc(Oc2cccc(F)c2)c2oc3ccccc3c2n1	-	-	0	-	-	0
CSc1ccc(CN(C)Cc2nc3cc(C(F)(F)F)ccc3c(=O)[nH]2)cc1	0	0	23µM	0	0	0
CCOc1ccc(C(=O)c2cn(CC(=O)Nc3cc(OC)cc(OC)c3)c3ccc(F)cc3c2=O)cc1	-	-	0	-	-	0
COc1cc(CC(=O)OCC(=O)c2ccc3c(c2)OCCO3)cc(OC)c1OC	3.3µM	1.6µM	0.73µM	1.3µM	1.5µM	1µM
O=C(COc1ccc(Cl)c(Cl)c1)NN1C(=O)C2C(C1=O)C1C=CC2C12CC2 (centres undefined)	1.03µM	0	0	0	0	0
O=C1Nc2ccccc2OC1CC(=O)N1CCN(c2cccc(C(F)(F)F)c2)CC1 (centres undefined)	0	0	?	0	20µM	0
CCc1sc(-c2cc3ccccc3oc2=O)nc1-c1ccc(C)cc1	-	-	0	-	-	0
O=C(C[N+]12CCCc3cccc(c31)CCC2)c1ccc(Cl)c2ccccc12	-	-	0	-	-	0
COc1cc2nc3n(c(=O)c2cc1OC)-c1cc2ccccc2cc1C(=O)NC3CC(C)C (centres undefined)	-	0	?	-	?	18µM
CCc1ccc(S(=O)(=O)c2nnn(-c3cccc(C)c3)c2N)cc1	-	-	0	-	-	0
Cc1cc(/C=C(\C#N)c2nc3ccccc3[nH]2)c(C)n1C	?	0	5.17µM	0	0	?
CC(C)C(=O)N1CCN(c2ccc(NC(=O)c3ccc(Br)o3)cc2)CC1	0	?	0	0	0	0
O=C(C[n+]1c(Cl)ccc2ccccc21)c1ccc2ccccc2c1	-	-	0	-	-	?
O=C(CNC(=O)C1CCCCC1)Nc1cc(Cl)ccc1Cl	0	0	21µM	0	0	0
Cc1ccccc1NC(=O)CN1CCC(C(=O)c2ccc3c(c2)OCCO3)CC1	0	0	?	0	0	0
O=C(/C=C\c1ccc(-c2ccccc2)o1)c1ccccc1	0	0	0	23µM	0	0
CCC(=O)N1CCC1(C)C(=O)Nc1cccc(OC)c1 (centres undefined)	-	0	0	-	0	0
CC(C)COc1ccc(CN=C(N)N=C(N)N)cc1Cl	0	?	0	?	?	13µM
Cc1ccc(NC(=O)C2CCN(S(=O)(=O)c3ccc4c(c3)OCCCO4)CC2)nc1	0	?	?	0	0	16.4µM
C(=Cc1c[nH]c2ccccc12)c1nccc2ccccc12	6.5µM	?	?	1.6µM	?	?
Cc1nc(SC2CC(=O)N(c3ccccc3)C2=O)nc2c1CCCC2 (centres undefined)	?	?	?	0	11µM	0
CC(C)=NNc1ncnc2nc[nH]c12	0	0	7.31µM	0	?	?

Bioassay records as filed in PubChem BioAssay.
